HDAC3 inhib – human HDAC3 inhibition; O15379; recombinant HDAC3, fluorogenic peptide/trypsin coupled, fluorescence; AID 2718; actives 0.15% (n = 320,000); inhibition, % at 8.3 µM; in the data active means inhibition above about 26%, passing the limit was not always enough
m5-HT2A agonist – mouse HTR2A agonism via beta-arrestin recruitment; P35363; CHO-K1 mHTR2A beta-arrestin complementation, luminescence; percent of 30 µM serotonin response; activation, % at 7.6 µM; actives 0.66% (n = 360,000);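 active means activation above a run cutoff, the mean activation of all tested compounds plus 3 SD, cut at about 14% in these data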;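 further: 0% = plate median of compound wells and 100% = 30 µM serotonin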
Target sequence (P35363 whole entry, looked up): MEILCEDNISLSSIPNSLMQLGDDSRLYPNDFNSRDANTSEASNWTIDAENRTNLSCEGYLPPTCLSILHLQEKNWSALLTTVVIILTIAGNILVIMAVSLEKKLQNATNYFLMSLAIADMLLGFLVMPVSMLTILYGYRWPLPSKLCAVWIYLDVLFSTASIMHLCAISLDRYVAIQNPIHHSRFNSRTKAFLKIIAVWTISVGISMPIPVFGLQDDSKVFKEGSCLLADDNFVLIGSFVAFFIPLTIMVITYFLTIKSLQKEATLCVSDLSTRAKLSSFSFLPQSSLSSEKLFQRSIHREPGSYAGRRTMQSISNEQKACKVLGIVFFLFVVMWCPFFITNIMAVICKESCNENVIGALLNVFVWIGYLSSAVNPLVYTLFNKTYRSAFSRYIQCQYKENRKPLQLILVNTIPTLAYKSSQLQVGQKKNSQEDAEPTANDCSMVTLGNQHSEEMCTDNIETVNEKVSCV
CTSL1 counter – counter-screen for PFM18AAP inhibitors: inhibitors of F. hepatica cathepsin L1; inhibition, % at 5.96 µM; AID 1906; recombinant F. hepatica cathepsin L1, Z-Leu-Arg-MCA fluorescence; actives 0.49% (n = 300,000);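 active means inhibition above the mean of all tested compounds plus 3 SD, set per screening campaign, cut at about 17% in these data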;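 further: 0% = plate median of test compound wells and 100% = 1 µM Z-Phe-Ala-diazomethylketone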
LANA-H2B inh – blocks KSHV LANA binding to histone H2A/H2B; Q9QR71; cell-free LANA-H2A/H2B peptide, fluorescence polarization; inhibition, % (concentration not given with the values); actives 0.6% (n = 320,000); AID 2629; in the data active means inhibition mostly above about 10%, no sharp cut-off; inactive means mostly below about 6.7%
Starred values were filed as active, the others as inactive; x = no result shown; + = active, no number. Only some compounds are listed: those with a hit (about 1.7% of all), similar ones and a draw of the others.

SMILES	HDAC3 inhib	m5-HT2A agonist	CTSL1 counter	LANA-H2B inh
COc1ccc(C)cc1S(=O)(=O)N1CCCC(C(=O)NC2CC2)C1 (configuration not stated)	1	4	-1	0
CC(C)C[C@H](NC(=O)c1nc[nH]c1C(=O)NCc1ccc(CNC(=O)OC(C)(C)C)cc1)C(=O)OC(C)(C)C	35*	3	8	-1
CCCc1nnc(NC(=O)c2cccc(OC)c2)s1	2	-2	5	0
COc1cccc(NC(=O)/C=C/c2ccc(S(=O)(=O)N3CCOCC3)cc2)c1	7	14	x	0
CCn1c(=N)c(C(=O)NC)cc2c(=O)n3cccc(C)c3nc21	x	-4	x	17*
CC1=CC(=O)[C@H]2C(C)(C)CCC[C@]2(C)[C@@]1(O)CO	2	-4	49*	9
O=C(N/N=C/C=C/c1ccccc1)c1cccc(Br)c1	10	-6	18*	-3
CS(=O)(=O)c1ccc(C(=O)NCC2(N3CCCCC3)CCCCC2)cc1	-2	-4	29*	15
Cn1cc(C(c2ccccc2OCC(=O)O)c2cn(C)c3ccccc23)c2ccccc21	3	-1	4	0
COc1ccccc1N1CCN(C2CC(=O)N(c3cccc(Cl)c3)C2=O)CC1 (configuration not stated)	5	5	-1	21*
Nc1nc(-c2ccco2)nn1C(=O)c1cccnc1	18	4	-3	4
Cc1cc(SCC(=O)c2ccccc2)nc(=O)[nH]1	45*	6	1	3
O=C(/C=C/c1ccco1)NC1CCCC1	-2	-2	59*	2
CC(Sc1n[nH]c(-c2cccs2)n1)C(=O)Nc1ccc(C(N)=O)cc1 (configuration not stated)	1	-3	x	-2
OCCC1CN(Cc2cnn(-c3ccc(F)cc3)c2)CCN1Cc1ccsc1 (configuration not stated)	-4	-5	0	-5
Cc1onc(C(=O)Nc2sc3c(c2C#N)CCCC3)c1[N+](=O)[O-]	3	7	23*	-3
O=C(CNC(=O)c1ccccc1F)OCC(=O)N1CCCc2ccccc21	-1	1	1	6
COCCNC(=O)CN(Cc1ccc2c(c1)OCO2)C(=O)CCC(=O)Nc1nccs1	-1	5	-3	18*
O=C(CCC(=O)N1CCN(S(=O)(=O)c2ccc([N+](=O)[O-])cc2)CC1)N1CCOCC1	-1	-1	x	0
C=CCN(CC=C)Cc1c(C)[nH]c2ccc(C(=O)OCC)cc2c1=O	-9	-5	20*	-2
O=C(NCCN1CCC(n2c(=O)[nH]c3ccccc32)CC1)c1cccs1	x	-6	x	x
COc1cnc(-c2ccccc2)nc1Oc1ccc(Cl)cc1C	-5	6	19*	0
COc1ccc(S(=O)(=O)NCC2CCC(C(=O)NCCCN3CCCC3=O)CC2)cc1 (configuration not stated)	2	-3	4	2
CC(=O)N(Cc1nc2sc(C)c(C)c2c(=O)[nH]1)C1CCCC1	-2	10	27*	2
COc1ccc(C2CC(c3ccccc3C)n3nc(N)nc3N2)cc1 (configuration not stated)	3	3	-4	-6
SMILES	HDAC3 inhib	m5-HT2A agonist	CTSL1 counter	LANA-H2B inh
COc1ccc(-n2nnnc2SCC(=O)Nc2cccc(O)c2)cc1	-11	1	-1	0
CCCOc1ccc(Br)cc1CSC(=N)N	-2	-11	-1	1
COc1ccc(CCn2c(C)cc(C(=O)CN3C(=O)C(=O)N(C4CCCC4)C3=O)c2C)cc1OC	x	-1	x	x
Cc1ccccc1Cn1c(=N)n(CC(O)c2ccco2)c2ccccc21 (configuration not stated)	4	-2	-5	-2
COc1ccc(C(CC(=O)c2ccccc2)C2CCCCC2=O)cc1 (configuration not stated)	5	-4	2	-5
CC1(C)CC(=O)C(C2C3=C(CC(C)(C)CC3=O)Oc3ccccc32)=C(O)C1 (configuration not stated)	0	-4	17*	2
Cc1ccc(Cl)cc1NC1=C/C(=N\S(=O)(=O)c2cccs2)c2ccccc2C1=O	-6	-4	60*	3
Cc1cc(NC(=O)CSc2ccnc(=O)[nH]2)no1	-2	5	0	-2
COc1ccc2c(c1)c(=O)oc1cc(OCC(=O)NC3CCCCC3)ccc12	-10	7	2	0
COc1ccc(C2=NN(C(N)=S)C(c3ccccc3)C2)cc1 (configuration not stated)	5	0	55*	8
COC(=O)/C(=C(/F)Sc1cc(C)c(O)c(C)c1)C(F)(F)F	12	16*	-9	8
CCNC(=O)C1(C)CCCN1C(=O)c1ccc(-c2ccccc2)cc1 (configuration not stated)	x	-5	x	x
Cc1ccccc1NC(=S)N1CCC(C(=O)c2ccc(F)cc2)CC1	2	-2	2	28*
CCc1ccc(CNC(=O)CCC(=O)n2ncc3cc(C)ccc32)cc1	1	5	0	4
CCOc1ccc(NC(=S)Nc2ccc3nsnc3c2)cc1	11	0	110*	1
CCOC(CNC(=O)c1cccc([N+](=O)[O-])c1)OCC	0	13	38*	0
COc1cc(CN2CCC(n3nccc3NC(=O)c3ccc4c(c3)OCO4)CC2)ccc1O	6	-4	9	47*
COc1ccc(N2CCN(Cc3cc(=O)oc4cc(C)c(Cl)cc34)CC2)cc1	-5	8	1	2
CCC(=O)c1ccc(CCCCCC(=O)O)s1	-2	-2	2	1
Cc1nn(C(=O)CNC(=O)c2ccccc2)c(C)c1C	-1	-3	4	9.6*
COc1ccc(C2C3=C(CC(C)(C)CC3=O)N(CC(=O)O)C3=C2C(=O)CC(C)(C)C3)cc1OC	0	0	20*	0
O=C(CCl)Nc1cc(S(=O)(=O)N2CCCCCC2)ccc1Cl	0	0	80*	0
Cc1ccc(/C=C/S(=O)(=O)NCC(=O)OCC(=O)NCc2ccccc2)cc1	0	-5	-8	-2
Cn1c(=O)[nH]c(=O)c2c1nc(N1CCCCCC1)n2CC(N)=O	6	7	0	-1
COc1ccc(-n2nc3c(c2NC(=O)C(C)Cl)CSC3)cc1 (configuration not stated)	-1	3	3	-1
CC1CCCCC1NC(=O)COC(=O)CNC(=O)c1cccc(F)c1 (configuration not stated)	-2	-7	22*	9
Cc1ccc(N2C(=O)C(Cl)=C(N3CCOCC3)C2=O)cc1Cl	1	0	38*	-2
CCOC(=O)CC(=O)CSc1ncnc2c1nnn2-c1ccc(F)cc1	61*	4	1	0

From PubChem
